We go through 40 molecules from PubChem BioAssay (NCI).

The structures appear in SMILES notation. The panel holds about 83,000 compounds, 20% with a hit somewhere; the sample as a whole holds those more often.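 Compound tested at a single concentration for 48 hours in 96-well plates; a percent growth value below 10 was scored as active.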 Unmarked numbers belong to inactive results. Active and inactive are the calls of the source.

This experiment deals with SK-MEL-2 melanoma. Nature of the experiment: NCI-60 one-dose screen, 48 h (100 = growth as untreated, 0 = no growth, -100 = all killed). The conditions noted are these: 10 µM unless noted. As for the experimental part:
Growth inhibition of the SK-MEL-2 human tumor cell line is measured as a screen for anti-cancer activity. Cells are grown in 96 well plates and exposed to the test compound for 48 hours. Compounds are tested at a single concentration, which is 10^-5 M for most compounds. The reported endpoint is percent growth (GI% or GIPRCNT), where numbers from 0 - 100% represent growth inhibition, and numbers from -100% - 0 represent cell death. For example, a value of 40 represents 60% growth inhibition. A value of 0 means no net growth occurred over the course of the experiment. A value of -40 indicates 40% of cells at the beginning of the experiment died by the end of the experiment. A value of -100 means all cells are dead at the end of the experiment.
NCI-60 Human Tumor Cell Lines Screen was performed using the standard one-dose NCI protocol, which is described in more detail at https://dtp.cancer.gov/discovery_development/nci-60/default.htm.
Compounds with GIPRCNT values below 10 were considered active. Activity score was based on GIPRCNT using the following formula: […]
Score is 0 for GIPRCNT values of 100 or above, 50 for GIPRCNT values of 0, and 100 for GIPRCNT values of -100.
Turning to `CCC(C)(C)c1ccc(OCCCCN2CCN(c3ccncc3)CC2)cc1`, the growth was 63.2%.
The figure for `O=C(O)c1cccc(-c2ccc(/C=N/NC(=O)c3[nH]c4ccc(Br)cc4c3-c3ccccc3)s2)c1` is 26.3%; for `O=C(N/N=C/c1ccc(-c2ccc(O)cc2)o1)c1[nH]c2ccc(Br)cc2c1-c1ccccc1` it is 1.84% (active).
The value for `C#CCOc1cc(N(CC)CC)ccc1C(C(=O)NC(C)(C)C)N(C(=O)C1CCc2cc(F)ccc2O1)c1ccc(Br)cc1` (stereo not given) was 110%.
As to `COc1cc(OC)c2c3nc4cc(C)c(C)cc4nc3n(CCN(C)C)c2c1`, the growth is 101%.
The value for `Cn1cc(-c2cc(N)n3nc(-c4cn(C)c5ccccc45)cc3n2)c2cc(Cl)ccc21` was -87.4% (active); that for `C=C1CCC2C3(C)COC(c4ccccc4F)OC3CCC2(C)C1CC(O)C1=CCOC1=O` (stereo not given) was 17.2%; that for `CCOC(=O)COc1c(OC)c(OC)cc2oc(-c3cccc(C(=O)Nc4ccc(Cl)cc4)c3)cc(=O)c12` was 71.3%.
The figure for `COc1ccc(-c2ccnc(SCc3cc4cc(OC)ccc4[nH]c3=O)n2)cc1` is 12.8%; for `CSc1ccccc1NC(=O)c1ccc2nn(/C(C#N)=C/c3ccccn3)nc2c1` it is -67% (active).
On to `COc1ccc2c(c1)c(-c1cc3nc(-c4cn(C)c5ncc(Br)cc45)cc(N)n3n1)cn2C`, for which the growth was -68.6% (active).
The value for `NS(=O)(=O)c1ccc(-n2cc(-c3cccc(NC(=O)c4cc(C(F)(F)F)cc(C(F)(F)F)c4)c3)nn2)cc1` was 81.8%.
Consider `O=C(COc1ccc(NC(=O)Nc2ccc(Cl)cc2)cc1)N/N=C/c1ccccc1`, for which the growth was -84.3% (active).
The figure for `COc1ccc(/C=C2\C(=O)Nc3ccc(Cl)cc32)cc1OCc1ccccn1` is 96.2%.
The figure for `CC(=O)Nc1cccc(Nc2nccc(N[C@@H](C)c3ccccc3)n2)c1` is 41.5%; for `O=[N+]([O-])c1ccc(/C=C/c2nc3ccccc3n3c(=S)[nH]nc23)cc1` it is 86.3%; for `CC(=O)OC[C@@]1(C)C2CC[C@]3(C)C(CC=C4C5CC(C)(C)CC[C@]5(C(=O)Nc5cccc(C)c5)CC[C@]43C)[C@@]2(C)C[C@@H](OC(C)=O)[C@@H]1OC(C)=O` (stereo not given in full) it is 38.7%.
Consider `O=C1C(=Nc2ccc(F)c(Cl)c2)c2cccc3cccc1c23`, for which the growth was 97.5%.
The value for `COc1ccccc1C(=O)NN1C(=O)/C(=C/C2=Cc3ccccc3OC2)SC1=S` was 109%; that for `Cc1ccc(Cc2cnc(NC(=O)c3ccc(/C=C4\SC(=S)N(C)C4=O)cc3)s2)cc1` was 25.6%; that for `COc1c(F)ccc(C(=O)Nc2ccc3nc(NC(=O)C4CCCN(S(=O)(=O)c5cccc(C(F)(F)F)c5)C4)sc3c2)c1F` (stereo not given) was 83.8%.
The value for `Cc1ccc(NC(=O)[C@]23CCC(C)(C)CC2C2=CCC4[C@@]5(C)C[C@@H](O)[C@H](O)[C@@](C)(CO)C5CC[C@@]4(C)[C@]2(C)CC3)cc1` (stereo not given in full) was 34.1%; that for `COc1ccc(-c2nc3cc(C)ccc3n2CC(=O)N=Nc2c(O)[nH]c3ccc(Cl)cc23)cc1` was 47.9%; that for `C#CCOc1cc(N(CC)CC)ccc1C(C(=O)NC(C)(C)C)N(C(=O)C1CCc2cc(F)ccc2O1)c1cc(C)cc(C)c1` (stereo not given) was -14.6% (active).
The value for `O=C(/C=C/c1ccc(O)c(O)c1)NC1CCOC1O` (stereo not given) was 113%; that for `CN(C)c1ccnc(NCCCSC(c2ccccc2)(c2ccccc2)c2ccccc2)c1` was 43%; that for `O=C(CCN1C(=O)/C(=C/c2ccc(F)cc2)SC1=S)N1CCOCC1` was 65.9%.
With `O=C1NC(=O)c2c1c1c3cc(Br)ccc3[nH]c1c1oc3ccc(F)cc3c21`, the growth is -58.3% (active).
The figure for `O=C(N=Nc1c(O)[nH]c2ccc(Cl)cc12)c1ccc2nc(-c3ccccc3)[nH]c2c1` is 43.4%; for `Cc1sc(C(NC(=O)OCCn2c([N+](=O)[O-])cnc2C)C(F)(F)Cl)nc1-c1ccc(OC(F)(F)F)cc1` (stereo not given) it is -90.7% (active).
In the case of `COc1ccc(/C=C/c2nc3ccccc3c(=O)n2CC(=O)Nc2ccc(Cl)cc2)cc1`, the growth is 99.9%.
With `CC1(C)CC[C@]2(C(=O)Nc3ccccc3)CC[C@]3(C)C(=CCC4[C@@]5(C)C[C@@H](O)[C@H](O)[C@@](C)(CO)C5CC[C@]43C)C2C1` (stereo not given in full), the growth is 59.8%.
On to `CNC(=O)c1cc(Oc2ccc3nc(NC(=O)Nc4cccc(OC(F)(F)F)c4)sc3c2)ccn1`, for which the growth was -20.5% (active).
The value for `Cc1ccc2c(N)c(C(=O)Nc3ccc(OC(F)(F)F)cc3)sc2n1` was 67.4%; that for `O=C(c1ccc(Cl)cc1)c1ccc(OCCCN2CCN(c3ccncc3)CC2)cc1` was 70.1%; that for `COc1cc2c(c(OC)c1OC)C(=O)CC(c1cccc(NC(=O)c3cc(N)ccc3Cl)c1)O2` (stereo not given) was 32.7%.
`COc1ccc(C(=O)/C=C/c2c(F)cccc2Cl)cc1S(N)(=O)=O`: the growth was 25.1%.
Take `CCCCSc1nc(NCCc2c[nH]c3ccccc23)c(C#N)c(-c2ccc(F)cc2)n1`: the growth is 72%.
The value for `CC(=O)Oc1ccccc1C(=O)[Se]CC(=O)Nc1cccc(C(F)(F)F)c1` was -21% (active); that for `COc1cc(-c2ccc(/C=N/NC(=O)c3[nH]c4ccc(Br)cc4c3-c3ccccc3)s2)cc(OC)c1OC` was 104%.
